# This is a sample that favours compounds with a hit; in the whole collection about 2.1% have one here.
# APP transl inh – APP translation inhibition; SH-SY5Y APP 5'UTR-luciferase reporter, luminescence; inhibition, % at 2 µM; 0.82% of 190,000 active;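 active = inhibition above a set limit, derived from the sample mean plus 3 SD, cut at about 45% in these data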
# BaF3 parental – parental Ba/F3 viability inhibition as JAK2V617F counter-screen; CellTiter-Glo ATP luminescence; inhibition, % at 5.6 µM; 1.1% of 220,000 active; AID 1486;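 active = inhibition above a per-campaign cutoff, the mean inhibition of all tested compounds plus 3 SD, cut at about 27% in these data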;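 note: 0% = DMSO wells and 100% = JAK Inhibitor I control wells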
# IEC-6 cytotox – counter-screen for KLF5 inhibitors: cytotoxicity in IEC-6 cells. IEC-6 cytotoxicity, luminescence viability. inhibition, % at 5 µM. 0.78% of 290,000 active;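 note: 0% = plate median of test compound wells and 100% = cytotoxic reference compound wells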
# Ba/F3 V617F tox – reduce viability of Ba/F3 cells dependent on JAK2V617F; inhibition, % at 5.6 µM; AID 1446; Ba/F3 EpoR-JAK2V617F viability, ATP luminescence; 1.1% of 220,000 active;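 active = inhibition above the campaign mean plus 3 SD over all tested compounds, cut at about 24% in these data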;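 note: cytokine-independent growth of Ba/F3 cells driven by EpoR plus mutant JAK2; 0% = DMSO-treated cells and 100% = JAK inhibitor I control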
# aSyn 5UTR inh – 5' untranslated region of α-synuclein, MLPCN primary screen | alpha-synuclein 5'UTR reporter, inhibitor activity | inhibition, % (tested at 7.5 µM) | 0.82% of 300,000 active; in the data active = inhibition above about 60%;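 note: H4 neuroglioblastoma cells stably carrying SNCA 5'UTR luciferase fusion; 0% = DMSO wells and 100% = positive control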
# KLF5 inh – kruppel-like factor 5 inhibition; DLD-1 KLF5 promoter-luciferase reporter, luminescence; inhibition, % at 5 µM; 0.23% of 290,000 active; AID 1700;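 active = inhibition above a per-plate limit of that plate's mean compound inhibition plus 3 SD, cut at about 60% in these data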;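 note: 0% = DMSO wells and 100% = LY294002 at 200 µM; higher means less KLF5 promoter-driven luciferase light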
# IEC-6 tox confirm – IEC-6 cytotoxicity, confirmation assay; shares compounds with IEC-6 cytotox; IEC-6 rat intestinal epithelial viability, luminescence; inhibition, % at 5 µM; 63% of 1,900 active;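 note: 0% = vehicle and 100% = reference cytotoxic drug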
# * = called active by the depositor; · = not tested or not shown. Cut-off read from the data, not from the text of the source, unless noted: active = inhibition above about 22%; inactive = the rest.
SMILES,APP transl inh,BaF3 parental,IEC-6 cytotox,Ba/F3 V617F tox,aSyn 5UTR inh,KLF5 inh,IEC-6 tox confirm
COc1ccc(C(=O)N/N=C/c2sc3ccccc3c2O)cc1,51*,7,27*,1,84*,-13,12
CC(=O)/C(C#N)=C1\NC(=O)C(Cc2ccccc2)S1 (centres undefined),5,2,76*,-1,-20,10,51*
COc1ccc(-n2c(SCCNCCO)nc3sc4c(c3c2=O)CCCC4)cc1,·,·,2,·,-8,-8,·
COc1ccc(OC)c(NC(=O)CCN2CCN(C)CC2)c1,·,·,4,·,-2,5,·
COc1ccc(/C=N/NC(=O)c2cccc(NC(=O)c3ccccc3Cl)c2)cc1,·,·,72*,·,-99,45,50*
CCc1ccc(S(=O)(=O)Nc2cc3c(cc2C)n(C)c(=O)n3C)cc1,·,·,48*,·,-92,40,40*
CCCc1cc(=O)[nH]c2nnc(SCC(=O)Nc3cc(C)on3)n12,·,·,·,·,-5,·,·
Cc1cc(NCc2ccccn2)n2ncc(-c3ccccc3)c2n1,·,6,84*,0,-155,-41,31*
O=[N+]([O-])c1ccc(N=Nc2ncc[nH]2)cc1,·,·,81*,·,-96,-4,13
O=C(O)C1C2C=CC(C2)C1C(=O)NCc1ccc(Cl)cc1Cl (centres undefined),·,·,2,·,11,-9,·
O=[N+]([O-])c1ccc(S(=O)(=O)NCC(c2cccnc2)N2CCc3ccccc32)cc1 (centres undefined),·,·,·,·,7,·,·
O=S(=O)(Nc1cccc2ncccc12)c1cccs1,43,3,100*,-1,47,8,102*
CCN(c1ccccc1)S(=O)(=O)c1ccc(OC)c(NC(=O)CNCC(C)O)c1 (centres undefined),-2,4,-4,0,20,-12,·
CC(=O)C(C)n1c(CN(C)Cc2ccccc2)nc2c1c(=O)n(C)c(=O)n2C (centres undefined),·,·,0,·,7,-22,·
CC(NCC(O)COc1ccc2ccccc2c1)c1ccccc1 (centres undefined),·,·,53*,·,59,8,9
NC(=O)c1oc2ccccc2c1NC(=O)c1ccc([N+](=O)[O-])o1,·,·,100*,·,100*,18,57*
Cc1cc(N/N=C/c2ccc(O)cc2O)nc(-n2nc(C)cc2C)n1,53*,4,79*,-3,72*,36,47*
CC1(C)N=C(N)N=C(N)N1c1ccc(Oc2ccc(Cl)cc2)c(Cl)c1,·,·,55*,·,85*,2,33*
Cc1cccc(OCC(=O)Nc2ccc(C(=O)NCc3cccnc3)cc2)c1,10,-4,26*,12,9,7,-12
C[C@@H](CSc1ccccc1)CN1CC[C@H](O)CCC1=O,·,·,-6,·,-5,6,·
CCn1cc2nc(SCC(=O)Nc3ccc(OC)c(OC)c3)n(Cc3ccc(OC)cc3)c(=O)c2n1,·,·,1,·,31,-1,·
COc1ccc(/C=C/c2n[nH]c(=O)c(C#N)c2C)cc1,·,·,6,·,-71,-17,·
COc1cccc(/C=N/NC(=O)C(=O)N/N=C/c2cccc(OC)c2O)c1O,1,1,4,-1,·,-5,·
CCc1nnc(NC(=O)c2ccncc2)s1,8,5,5,3,-6,-12,·
O=C(NCc1cccnc1)c1ccc(NC(=O)c2ccc(Br)cc2)cc1,·,·,89*,·,17,-29,43*
SMILES,APP transl inh,BaF3 parental,IEC-6 cytotox,Ba/F3 V617F tox,aSyn 5UTR inh,KLF5 inh,IEC-6 tox confirm
COc1ccc(-n2c(C)cc(/C=N/Nc3nnc(C)n3N)c2C)cc1,-4,5,100*,16,24,11,-4
Cc1[nH]n(-c2ccccc2)c(=O)c1N=Nc1ccc(C(N)=O)cc1,·,·,7,·,-3,6,·
Cc1cnc(NC(=O)C2CC(=O)N(c3cccc(Cl)c3)C2)s1 (centres undefined),·,·,73*,·,17,59,33*
Cc1ccc(CS(=O)(=O)CC(C)(O)c2ccc(Cl)cc2)cc1 (centres undefined),·,·,0,·,21,-15,·
CC(=O)/C(C#N)=C1\NC(=O)C(Cc2ccc(F)cc2)S1 (centres undefined),·,2,72*,3,-12,-12,48*
COc1ccc(NC(=O)Cn2ncc(Cl)c(Cl)c2=O)cc1S(=O)(=O)N1CCOCC1,-4,-6,41*,-4,-32,12,7
O=[N+]([O-])c1ccc(-n2cnc3ccccc32)c([N+](=O)[O-])c1,9,7,3,2,-7,-4,·
Cc1cccc(C)c1NS(=O)(=O)c1ccc(-c2cnc(C3CC3)o2)cc1,·,·,94*,·,103*,47,72*
CC(=O)c1ccc(NS(=O)(=O)c2ccc(-c3cnc(C4CC4)o3)cc2)cc1,·,·,2,·,-3,-3,·
Cc1csc(NC(=O)CSC2=NS(=O)(=O)c3cc(F)ccc3N2)n1,·,·,·,·,-6,·,·
Cc1ccc2oc(C(=O)NCc3ncc(C)[nH]3)c(C)c2c1,·,·,34*,·,-37,3,21
CC(=O)Nc1nc(NC(=O)/C=C/c2ccccc2)n(-c2ccccc2)n1,11,10,24*,5,79*,27,17
COc1ccc(-n2cc(-c3ccccc3)[nH]c2=S)c(OC)c1,·,·,26*,·,-75,3,4
CCc1cccc(C)c1NS(=O)(=O)Cc1ccccc1,·,·,-3,·,11,-25,·
COc1cccc(N/C(C)=C/C(=O)c2ccc(Br)cc2)c1,-56,2,-1,-2,-172,8,·
COc1cc(/C(C)=N/NC(=O)c2cccc(S(=O)(=O)N3CCCC3)c2)cc(OC)c1OC,·,·,3,·,1,-25,·
Cc1cc(C(C)(C)C)ccc1OCCCCN1CCCC1,-7,7,-8,-2,-15,-1,·
N=c1ccn2c(n1)OC1C(O)C(CO)OC12 (centres undefined),·,80*,92*,75*,112*,24,72*
CCOc1ccc2nc(NC(=O)c3ccoc3C)sc2c1,-168,28*,26*,27*,30,-20,36*
Cc1cc(NC(=O)CCC(=O)N(Cc2ccco2)C2(C(=O)NC3CCCC3)CCCCC2)no1,·,·,-2,·,5,-8,·
Cc1noc(/C=C/N(C)C)c1S(=O)(=O)N1CCCC(C(=O)NCCC2=CCCCC2)C1 (centres undefined),11,5,7,-3,-18,-21,-9
CCOc1ccccc1NC(=O)COC(=O)CC(C)(C)CC1=NS(=O)(=O)c2ccccc2N1,·,·,18,·,1,-10,·
Cc1c(C(=O)O)[nH]c2c1C(=O)CC(c1ccccc1)C2 (centres undefined),-10,2,3,-2,-13,-1,·
CN(C)CCCN(C(=O)/C=C/c1cccs1)c1nc2ccc(F)cc2s1,-31,13,0,6,-14,-10,·
CC1c2cc3c(cc2CCN1C(=O)c1cccc(Cl)c1)OCCCO3 (centres undefined),·,·,25*,·,-65,-10,8
O=C(CCSCc1cccc(F)c1)NCCc1ccccc1,·,·,0,·,2,-28,·

# Screening data from PubChem BioAssay.
